Data published in PubChem BioAssay.
Several values for one entry are separate records, joined by “and”; a condition that tells them apart may be missing. Identical values can stand only once. Inconclusive results are not listed. Activity calls are given as the source filed them.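 How the source made its calls, unless noted: active means normalized viability below 100% at a tested concentration; inactive means the rest.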

Legend:
[1] = system: Aerobactin synthetase IucA (Klebsiella pneumoniae); assay: IucA aerobactin synthetase inhibitors, biochemical, Tocris library, absorbance (AID 1345561; call rule not given here;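 further: 100% = enzyme without compound and 0% = no enzyme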); conditions: purified IucA enzyme assay, absorbance (OD) read-out; stronger effect = lower value;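 tested at 8 µM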
[2] = growth inhibition of DIPG glioma cells, dose response, cell-based, JHH-DIPG-1, MIPE4.0, CellTiter-Glo, qHTS (AID 1347062; cut-off not given, nearly all actives have AC50 up to about 27 µM); conditions: JHH-DIPG-1 viability, CellTiter-Glo ATP luminescence
[3] = growth inhibition of DIPG glioma cells, dose response, cell-based, SU-DIPG-IV, MIPE4.0, CellTiter-Glo, qHTS (AID 1347063; cut-off not given, nearly all actives have AC50 up to about 30 µM;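 further: compound exposure lasted 48 hours before the viability readout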); conditions: SU-DIPG-IV viability, CellTiter-Glo ATP luminescence
[4] = viability loss in pontine glioma line – cell-based, SU-DIPG-XXV, MIPE5.0, CellTiter-Glo, qHTS, dose response (AID 1347065; cut-off not given, nearly all actives have AC50 up to about 26 µM;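 further: cells exposed to compound for 48 hours before ATP readout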); conditions: CellTiter-Glo ATP luminescence
[5] = SU-DIPG-VI glioma cell viability, MIPE4.0 library, CellTiter-Glo luminescence, qHTS (AID 1347066; cut-off not given, nearly all actives have AC50 up to about 30 µM;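 further: cells exposed to compound for 48 hours before readout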); conditions: CellTiter-Glo ATP luminescence
[6] = JHH-DIPG-1 glioma cell viability, MIPE5.0 library, CellTiter-Glo luminescence, qHTS (AID 1347067; cut-off not given, nearly all actives have AC50 up to about 26 µM;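 further: cells exposed to compound for 48 hours before readout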); conditions: JHH-DIPG-1 glioma viability, CellTiter-Glo ATP luminescence
[7] = SU-DIPG-XXV glioma cell viability, MIPE5.0 library, qHTS (AID 1347068; cut-off not given, nearly all actives have IC50 up to about 30 µM)
[8] = sensitizers of A549 cells to miR-34 induction, primary screen, imaging, A549 dox-inducible miR-34, nuclei and caspase counts (AID 1347080;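 active means compounds whose cell count with miR-34 switched on is under 0.7 times the count with it off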); conditions: A549 miR-34 inducible, Hoechst nuclei count, 48 h
[9] = inhibitors of Cryptococcus chitosan production, flow cytometry, Cibacron Brilliant Red staining (AID 1347148; call rule not given here;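 further: compound exposure lasted three days at 37 degrees C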); conditions: Cryptococcus neoformans chitosan, stronger effect = lower value; at 10 µM unless noted
[10] = viability rescue of complex I mutant cybrids, primary screen, cell-based, galactose medium, ATP luminescence (AID 1645843;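 active means z-score of at least 1.8 in each of two replicates, scored against plate mean and spread of sample wells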;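 further: positive z means more ATP and so rescue of galactose-driven cybrid death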); conditions: complex I mutant cybrid cells, 72 h, stronger effect = higher value
[11] = liver-stage malaria parasite growth inhibition, primary screen, cell-based, HepG2, luciferase luminescence, HepG2 viability (AID 624349; in the data active means parasite load remaining mostly below about 12%, no sharp cut-off; inactive means mostly above about 10%;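 further: 100% = mean of DMSO negative control wells on the same plate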); conditions: P. berghei liver stage in HepG2, luciferase luminescence, concentration not given here; parasite load remaining: stronger effect = lower value; viability: measured here: HepG2 viability without parasites
[12] = modifiers of HSF1 nuclear foci, imaging, Selleck Cancer Library (AID 1347162; in the data active means plate-normalised HSF1 focus index below about 0.46); conditions: human cells, at 10 µM; SSMD: measured here: HSF1 foci SSMD mean; cell count: measured here: cell number; plate-normalised HSF1 focus index: stronger effect = lower value
[13] = circadian clock period modulators, cell-based, LOPAC library, luminescence reporter (AID 2774; call rule not given here;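 further: values are relative to mean of DMSO wells on each plate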); conditions: circadian reporter cells, at 7 µM, actives lie on both sides
[14] = system: Hepatitis C virus NS3 helicase; assay: HCV NS3 helicase inhibitors, primary screen, biochemical, fluorescence polarization, LOPAC1280 library (AID 687035; in the data active means inhibition above about 37%); conditions: Purified HCV NS3 helicase, Cy5-dT15 ssDNA binding fluorescence polarization; stronger effect = higher value; concentration not given here
[15] = Cy5 fluorescence quenching or enhancement artefacts, artefact control for HCV NS3 helicase inhibitor project, biochemical, LOPAC1280 (AID 687037; call rule not given here); conditions: Cy5-DNA-NS3h complex fluorescence interference counterscreen
[16] = phospholipid biosynthesis inhibitors in animal cells, primary screen, cell-based, LOPAC library, screen 4 (AID 1347384; call rule not given here); conditions: phospholipid biosynthesis inhibition screen, at 10 µM
[17] = survival rescue of mitochondrial mutant cells in low glucose, primary screen, MELAS cybrids, Rieske KO mouse fibroblasts, CellTiter-Glo (AID 1508586;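 active means mean z-score across replicates of 1.96 or higher in either the MELAS or the Rieske mutant cell line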;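 further: z relative to plate mean and SD of compound and empty wells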)
[18] = ovarian cancer cell viability with rucaparib, profiling panel, oncology-focused library, rucaparib conditional (AID 1508598); conditions: patient-derived ovarian cancer cells, CellTiter-Glo viability, 144 h, stronger effect = lower value
[19] = stronger effect = lower value, cell number ratio, induced over uninduced
[20] = measured here: relative caspase fold change +Dox/-Dox
[21] = measured here: total cells with miR-34 induction, stronger effect = lower value
[22] = measured here: total cells without miR-34 induction

Clc1ccc(-c2nc3sccn3c2/C=N/OCc2ccc(Cl)c(Cl)c2)cc1
4600 and 7870: cell count [8, 21]
1.07 and 1.53: fold change [8, 20]
5080 and 8770: cell count [8, 22]
active: AC50 [4] 23.5 µM
inactive: remaining activity [1] 112% | outcome [2] | outcome [3] | outcome [5] | outcome [6] | outcome [7] | fold change [8, 19] 0.906 and 0.897 | fold fluorescence [9] 3.64 [at 114.5 µM] | z-score [10] 0.06

Nc1nccc(-c2ccc3noc(-c4ccc(Cl)cc4)c3c2)n1
2.19: fold change [8, 20]
7060: cell count [12]
inactive: parasite load remaining [11] 22.2% | remaining activity [1] 127% | outcome [2] | outcome [5] | fold change [8, 19] 0.777 | plate-normalised HSF1 focus index [12] 1.19 | z-score [10] -0.05
4860: cell count [8, 22]
3.12: SSMD [12]
88.2%: viability [11]
active: AC50 [4] 20.9 µM
3770: cell count [8, 21]

Cn1cc(C2=C(c3ccc(Cl)cc3Cl)C(=O)NC2=O)c2ccccc21
4130 and 6000 and 2470: cell count [8, 22]
inactive: period change [13] 0.025 h | inhibition [14] -3% | fluorescence ratio (interference) [15] 1 | remaining activity [1] 92.7% | fold change [8, 19] 0.99 and 0.96 and 1.01 | plate-normalised HSF1 focus index [12] 1.09 | outcome [16] | z-score ([17]; MELAS cybrid survival, CellTiter-Glo 48 h, stronger effect = higher value) -0.394 | viability ([18]; at 0.000305 µM, OCI-C5x cells, with rucaparib 10 µM, 100% = cells with rucaparib alone) 106% | viability ([18]; at 0.000305 µM, OCI-C5x cells, without rucaparib) 117% | viability ([18]; at 0.000305 µM, OCI-P5x cells, with rucaparib 20 µM, 100% = cells with rucaparib alone) 102% | viability ([18]; at 0.000305 µM, OCI-P5x cells, without rucaparib) 103% | viability ([18]; at 0.00122 µM, OCI-C5x cells, with rucaparib 10 µM, 100% = cells with rucaparib alone) 122% | viability ([18]; at 0.00122 µM, OCI-C5x cells, without rucaparib) 119% | viability ([18]; at 0.00122 µM, OCI-P5x cells, with rucaparib 20 µM, 100% = cells with rucaparib alone) 107% | viability ([18]; at 0.00488 µM, OCI-C5x cells, with rucaparib 10 µM, 100% = cells with rucaparib alone) 117% | viability ([18]; at 0.00488 µM, OCI-C5x cells, without rucaparib) 114% | viability ([18]; at 0.00488 µM, OCI-P5x cells, with rucaparib 20 µM, 100% = cells with rucaparib alone) 105% | viability ([18]; at 0.0195 µM, OCI-C5x cells, with rucaparib 10 µM, 100% = cells with rucaparib alone) 125% | viability ([18]; at 0.0195 µM, OCI-C5x cells, without rucaparib) 111% | viability ([18]; at 0.0781 µM, OCI-C5x cells, with rucaparib 10 µM, 100% = cells with rucaparib alone) 110% | viability ([18]; at 0.0781 µM, OCI-C5x cells, without rucaparib) 112% | viability ([18]; at 0.0781 µM, OCI-P5x cells, with rucaparib 20 µM, 100% = cells with rucaparib alone) 106% | viability ([18]; at 0.313 µM, OCI-C5x cells, with rucaparib 10 µM, 100% = cells with rucaparib alone) 122% | viability ([18]; at 0.313 µM, OCI-C5x cells, without rucaparib) 106% | viability ([18]; at 1.25 µM, OCI-C5x cells, with rucaparib 10 µM, 100% = cells with rucaparib alone) 126% | viability ([18]; at 1.25 µM, OCI-C5x cells, without rucaparib) 111% | viability ([18]; at 5 µM, OCI-C5x cells, with rucaparib 10 µM, 100% = cells with rucaparib alone) 114% | viability ([18]; at 5 µM, OCI-C5x cells, without rucaparib) 120% | z-score [10] 1.59 and 0.305
4090 and 5760 and 2500: cell count [8, 21]
7820: cell count [12]
0.82: z-score ([17]; Rieske KO mouse fibroblast survival, CellTiter-Glo 72 h)
active: viability ([18]; at 0.00122 µM, OCI-P5x cells, without rucaparib) 89.9% | viability ([18]; at 0.00488 µM, OCI-P5x cells, without rucaparib) 91.8% | viability ([18]; at 0.0195 µM, OCI-P5x cells, with rucaparib 20 µM, 100% = cells with rucaparib alone) 98.3% | viability ([18]; at 0.0195 µM, OCI-P5x cells, without rucaparib) 89.5% | viability ([18]; at 0.0781 µM, OCI-P5x cells, without rucaparib) 81.9% | viability ([18]; at 0.313 µM, OCI-P5x cells, with rucaparib 20 µM, 100% = cells with rucaparib alone) 97.2% | viability ([18]; at 0.313 µM, OCI-P5x cells, without rucaparib) 89.8% | viability ([18]; at 1.25 µM, OCI-P5x cells, with rucaparib 20 µM, 100% = cells with rucaparib alone) 96.3% | viability ([18]; at 1.25 µM, OCI-P5x cells, without rucaparib) 84.5% | viability ([18]; at 5 µM, OCI-P5x cells, with rucaparib 20 µM, 100% = cells with rucaparib alone) 89.2% | viability ([18]; at 5 µM, OCI-P5x cells, without rucaparib) 83.9%
1.07 and 0.76 and 0.707: fold change [8, 20]
1.42: SSMD [12]
